Assay results published in the supplement of paper PMC8975748.
Structures can show the parent of a compound that is named as a salt.

Test system: Saccharomyces cerevisiae BY4741 SeMeCo community
Experiment: z-score of prototroph abundance vs DMSO median; higher = larger share of this subpopulation than in DMSO controls
Conditions: 10 µM; 24 h; SM minimal medium; subpopulation (auxotrophy): Prototroph
Procedure: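 Fluorescent four-plasmid SeMeCo (self-establishing metabolically cooperating S. cerevisiae BY4741 community; plasmids pH-mRuby2, pL-mWasabi, pU-eCFP, pM-TagRFP657) was grown 24 h in minimal SM medium with each Selleck FDA-approved drug at 10 µM in 384-well plates. Cells were fixed and imaged by high-content confocal microscopy. For each auxotrophic subpopulation (and the prototroph), a z-score gives the deviation from the DMSO vehicle-control population median.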

**Q.** Which “z-score of prototroph abundance” value does the source give for `CC1(C)S[C@@H]2[C@H](NC(=O)[C@H](N)c3ccccc3)C(=O)N2[C@H]1C(=O)OCOC(=O)[C@@H]1N2C(=O)C[C@H]2S(=O)(=O)C1(C)C` [Sultamicillin Tosylate] here?
**A.** -0.54

**Q.** With `Nc1ccc(S(=O)(=O)Nc2ccccn2)cc1` [Sulfapyridine] as the compound, how does the “z-score of prototroph abundance” value read?
**A.** 0.95

**Q.** Which “z-score of prototroph abundance” value does the source give for `CCOc1ccc2nc3cc(N)ccc3c(N)c2c1` [Ethacridine lactate monohydrate] here?
**A.** 3.33

**Q.** Which “z-score of prototroph abundance” value does the source give for `CCCN[C@H]1CCc2nc(N)sc2C1` [Pramipexole 2HCl Monohydrate] here?
**A.** 0.72

**Q.** With `c1ccc2[nH]c(-c3cscn3)nc2c1` [Thiabendazole] as the compound, how does the “z-score of prototroph abundance” value read?
**A.** 0.41

**Q.** For `CN(C)c1ccc(O)c2c1C[C@H]1C[C@H]3[C@H](N(C)C)C(=O)C(C(N)=O)=C(O)[C@@]3(O)C(=O)C1=C2O` [Minocycline HCl], which “z-score of prototroph abundance” value is on record?
**A.** -0.28

**Q.** Which “z-score of prototroph abundance” value does the source give for `Cn1cc(C(=O)[C@@H]2CCc3[nH]cnc3C2)c2ccccc21` [Ramosetron Hydrochloride] here?
**A.** -0.53

**Q.** For `OCCN1CCN(CC/C=C2/c3ccccc3Sc3ccc(C(F)(F)F)cc32)CC1` [Flupenthixol dihydrochloride], which “z-score of prototroph abundance” value is on record?
**A.** -0.24

**Q.** `O=C([O-])CC(O)(CC(=O)[O-])C(=O)[O-].O=C([O-])CC(O)(CC(=O)[O-])C(=O)[O-].[Bi+3].[K+].[K+].[K+].[K+].[K+]` [Bismuth Subcitrate Potassium] was tested. Which “z-score of prototroph abundance” value did it give?
**A.** 0.38

**Q.** For `CCC[C@@H]1C[C@@H](C(=O)N[C@@H]([C@H]2O[C@H](SC)[C@H](O)[C@@H](O)[C@H]2O)[C@@H](C)O)N(C)C1` [Lincomycin HCl], which “z-score of prototroph abundance” value is on record?
**A.** 0.69

**Q.** With `Cc1ccccc1OCC(O)CO` (stereo not given) [Mephenesin] as the compound, how does the “z-score of prototroph abundance” value read?
**A.** 0.89

**Q.** Which “z-score of prototroph abundance” value does the source give for `CC/C(=C(\c1ccccc1)c1ccc(OCCN(C)C)cc1)c1ccccc1` [Tamoxifen] here?
**A.** -0.91

**Q.** Which “z-score of prototroph abundance” value does the source give for `CCc1cccc2c3c([nH]c12)C(CC)(CC(=O)O)OCC3` (stereo not given) [Etodolac] here?
**A.** 1.07

**Q.** For `Cc1cc(O)c(C(=O)N[C@@H](C(=O)N[C@@H]2C(=O)N3C(C(=O)O)=C(CSc4nnnn4C)CS[C@H]23)c2ccc(O)cc2)cn1` [Cefpiramide sodium], which “z-score of prototroph abundance” value is on record?
**A.** -0.28

**Q.** `CC[N+](C)(C)c1cccc(O)c1` [Edrophonium chloride] was tested. Which “z-score of prototroph abundance” value did it give?
**A.** -0.67

**Q.** With `NC[C@H]1O[C@H](O[C@H]2[C@H](O[C@@H]3O[C@H](CO)[C@@H](O)[C@H]3O)[C@@H](O)[C@H](N)C[C@@H]2N)[C@H](N)[C@@H](O)[C@@H]1O` [Ribostamycin Sulfate] as the compound, how does the “z-score of prototroph abundance” value read?
**A.** 0.31

**Q.** For `c1cnc(N2CCN(Cc3ccc4c(c3)OCO4)CC2)nc1` [Piribedil], which “z-score of prototroph abundance” value is on record?
**A.** -0.35

**Q.** How did the “z-score of prototroph abundance” value turn out when `CC[C@H]1OC(=O)[C@H](C)[C@@H](O[C@H]2C[C@@](C)(OC)[C@@H](O)[C@H](C)O2)[C@H](C)[C@@H](O[C@@H]2O[C@H](C)C[C@H](N(C)C)[C@H]2O)[C@](C)(O)C[C@@H](C)C(=O)[C@H](C)[C@H]2OC(=O)O[C@@]21C` [Erythromycin Cyclocarbonate] was run?
**A.** -1.17

**Q.** How did the “z-score of prototroph abundance” value turn out when `COC(=O)C1=C(C)NC(C)=C(C(=O)OC)C1c1ccccc1[N+](=O)[O-]` [Nifedipine] was run?
**A.** -0.35

**Q.** With `Cc1cccc(N(C)C(=S)Oc2ccc3ccccc3c2)c1` [Tolnaftate] as the compound, how does the “z-score of prototroph abundance” value read?
**A.** 0.3

**Q.** Which “z-score of prototroph abundance” value does the source give for `Cc1cc(C)nc(NS(=O)(=O)c2ccc(N)cc2)n1` [Sulfamethazine] here?
**A.** 0

**Q.** With `CCC(C)(Oc1ccc(C2(c3ccc(OC(C)(CC)C(=O)O)cc3)CCCCC2)cc1)C(=O)O` (stereo not given) [Clinofibrate] as the compound, how does the “z-score of prototroph abundance” value read?
**A.** 0.14

**Q.** Which “z-score of prototroph abundance” value does the source give for `CN(C)CCn1nnnc1SCC1=C(C(=O)O)N2C(=O)[C@@H](NC(=O)Cc3csc(N)n3)[C@H]2SC1` [Cefotiam hydrochloride] here?
**A.** -1.4

**Q.** `CCC(=O)NS(=O)(=O)c1ccc(-c2c(-c3ccccc3)noc2C)cc1` [Parecoxib] was tested. Which “z-score of prototroph abundance” value did it give?
**A.** -0.12

**Q.** For `O=C(c1ccccc1)c1ccc2n1CCC2C(=O)O` (stereo not given) [Ketorolac tromethamine salt], which “z-score of prototroph abundance” value is on record?
**A.** 0.48

**Q.** How did the “z-score of prototroph abundance” value turn out when `COC(=O)C1=C(C#N)NC(C)=C(C(=O)OC(C)C)C1c1cccc([N+](=O)[O-])c1` (stereo not given) [Nilvadipine] was run?
**A.** 0.22

**Q.** How did the “z-score of prototroph abundance” value turn out when `CN1CCN(CCCN2c3ccccc3Sc3ccc(C(F)(F)F)cc32)CC1` [Trifluoperazine 2HCl] was run?
**A.** 0.01

**Q.** `Cc1nc2n(c(=O)c1CCN1CCC(c3noc4cc(F)ccc34)CC1)CCCC2` [Risperidone] was tested. Which “z-score of prototroph abundance” value did it give?
**A.** -0.99

**Q.** With `C[C@]12CCC(=O)C=C1[C@@H]1C[C@@H]1[C@H]1[C@@H]3[C@@H]4C[C@@H]4[C@@]4(CCC(=O)O4)[C@@]3(C)CC[C@@H]12` [Drospirenone] as the compound, how does the “z-score of prototroph abundance” value read?
**A.** -0.22

**Q.** `Nc1nc2c(ncn2COC(CO)CO)c(=O)[nH]1` [Ganciclovir] was tested. Which “z-score of prototroph abundance” value did it give?
**A.** -0.25

**Q.** How did the “z-score of prototroph abundance” value turn out when `Cc1cc(/C=C/c2ccc3cc(N(C)C)ccc3[n+]2C)c(C)n1-c1ccccc1` [pyrvinium] was run?
**A.** 0.55

**Q.** Which “z-score of prototroph abundance” value does the source give for `COC(=O)C1=C(C)NC(C)=C(C(=O)OCCN2CCN(C(c3ccccc3)c3ccccc3)CC2)C1c1cccc([N+](=O)[O-])c1` (stereo not given) [Manidipine 2HCl] here?
**A.** -1.31

**Q.** Which “z-score of prototroph abundance” value does the source give for `CCN(CC)CCNC(=O)c1cc(Cl)c(N)cc1OC` [Metoclopramide] here?
**A.** -1.14

**Q.** How did the “z-score of prototroph abundance” value turn out when `CC(C[N+](C)(C)C)OC(N)=O` (stereo not given) [Bethanechol chloride] was run?
**A.** -0.22

**Q.** Which “z-score of prototroph abundance” value does the source give for `CC(C)NNC(=O)c1ccncc1` [Iproniazid] here?
**A.** -0.56

**Q.** For `CC(C(=O)O)c1ccc(C(=O)c2cccs2)cc1` (stereo not given) [Suprofen], which “z-score of prototroph abundance” value is on record?
**A.** 0.24

**Q.** For `OC1(c2ccc(Cl)c(C(F)(F)F)c2)CCN(CCCC(c2ccc(F)cc2)c2ccc(F)cc2)CC1` [Penfluridol], which “z-score of prototroph abundance” value is on record?
**A.** -1.64

**Q.** With `Cc1cc2c(s1)Nc1ccccc1N=C2N1CCN(C)CC1` [Olanzapine] as the compound, how does the “z-score of prototroph abundance” value read?
**A.** 0.17

**Q.** `CC[C@H](c1ccc(O)cc1)[C@@H](CC)c1ccc(O)cc1` [Hexestrol] was tested. Which “z-score of prototroph abundance” value did it give?
**A.** 1.27

**Q.** With `CO[C@H]1O[C@@H]2O[C@@]3(C)CC[C@H]4[C@H](C)CC[C@@H]([C@H]1C)[C@@]24OO3` [Artemether] as the compound, how does the “z-score of prototroph abundance” value read?
**A.** 1.17
